Results: the supplement of paper PMC12494721
Where a name gives a salt, the structure may show the parent alone.

Tested on: Klebsiella aerogenes DSM 30053
Experiment: fold change of Putrescine concentration vs plate DMSO controls (fold change (ratio)); higher = more amine produced, active = hit call of the paper (significant change in both replicates, either direction)
Settings: incubation time: 27 h, anaerobic, 37 °C;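 for the amine columns active = adjusted P below 0.05 in both replicates with a change the same way and a mean fold change under 0.8 or over 1.25; inactive = the rest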
Procedure, shortened: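 Extracts of whole anaerobic mGAM cultures were analysed for amines by LC–triple-quadrupole MS with dynamic MRM and external calibration curves, with drift corrected within batch. Four gut strains were grown at 37 °C for 27 h in 80 µL wells with compounds at 20 µM final, sweeteners at 50 µM final. Each value expresses fold change over plate DMSO controls. The average of 2 biological replicates is shown.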

Fold change of Putrescine concentration, inactive:
CCCCCCC[N+](CC)(CC)CCCCc1ccc(Cl)cc1 [Clofilium tosylate] (20 µM) 0.968, N=C(N)NCC1COC2(CCCCC2)O1 (centres undefined) [Guanadrel sulfate] (20 µM) 1.04, CCCC(CCC)C(=O)O[C@H]1C[C@H]2CC[C@@H](C1)[N+]2(C)C [Anisotropine Methylbromide] (20 µM) 0.962, COc1ccc2c(c1)c(CC(=O)OCC(=O)O)c(C)n2C(=O)c1ccc(Cl)cc1 [Acemetacin] (20 µM) 1.01, CN1CCCN=C1/C=C/c1cccc(O)c1 [Oxantel pamoate] (20 µM) 0.967, COc1c(O[C@@H]2O[C@H](CO)[C@@H](O)[C@H](O)[C@H]2O)cc2c(c1OC)-c1ccc(SC)c(=O)cc1[C@@H](NC(C)=O)CC2 [Thiocolchicoside] (20 µM) 1.02, Cc1c(Nc2ncccc2C(=O)O)cccc1C(F)(F)F [Flunixin meglumine] (20 µM) 0.959, C#C[C@]1(OC(C)=O)CC[C@H]2[C@@H]3CCC4=CC(=NO)CC[C@@H]4[C@H]3CC[C@@]21CC (mixture of isomers) [Norgestimate] (20 µM) 0.985, CC12CC3CC(C)(C1)CC(N)(C3)C2 [Memantine hydrochloride] (20 µM) 0.984, CC(CCc1ccccc1)NCC(O)c1ccc(O)c(C(N)=O)c1 (centres undefined) [Labetalol hydrochloride] (20 µM) 0.996, CCCCc1oc2ccc(NS(C)(=O)=O)cc2c1C(=O)c1ccc(OCCCN(CCCC)CCCC)cc1 [Dronedarone hydrochloride] (20 µM) 1, CCN1CCCC(OC(=O)C(c2ccccc2)c2ccccc2)C1 (centres undefined) [Piperidolate hydrochloride] (20 µM) 1, C[C@]1(Cn2ccnn2)[C@H](C(=O)O)N2C(=O)C[C@H]2S1(=O)=O [Tazobactam] (20 µM) 1.04, O=C(CCCN1CCN(c2ccccn2)CC1)c1ccc(F)cc1 [Azaperone] (20 µM) 0.987, CC(=O)Nc1c(I)c(NC(C)=O)c(I)c(C(=O)O)c1I [Diatrizoic acid dihydrate] (20 µM) 0.983, CN[C@@H]1[C@@H](O)[C@@H](O[C@@H]2[C@@H](O)[C@H](O[C@H]3OC(CN)=CC[C@H]3N)[C@@H](N)C[C@H]2N)OC[C@]1(C)O [Sisomicin sulfate] (20 µM) 0.998, CC(CN(C)C)C(C)(O)Cc1ccc(Cl)cc1 (centres undefined) [Clobutinol hydrochloride] (20 µM) 0.997, CC(=O)[C@H]1CC[C@H]2[C@@H]3C[C@H](C)C4=CC(=O)CC[C@]4(C)[C@H]3[C@@H](O)C[C@]12C [Medrysone] (20 µM) 1, CC(C(=O)O)c1ccc(-c2ccccc2)c(F)c1 (centres undefined) [Flurbiprofen] (20 µM) 1.03, CCOC(=O)/C=C(C)/C=C/C=C(C)/C=C/c1c(C)cc(OC)c(C)c1C [Etretinate] (20 µM) 1.02, c1ccc2c(CC3=NCCN3)cccc2c1 [Naphazoline hydrochloride] (20 µM) 1, CCCCC(=O)N(Cc1ccc(-c2ccccc2-c2nnn[nH]2)cc1)[C@H](C(=O)O)C(C)C [Valsartan] (20 µM) 0.951, COc1ccccc1O [Guaiacol] (20 µM) 0.999, OC[C@H]1O[C@@H](O[C@@H]2[C@@H](CO)OC(O)(CO)[C@H]2O)[C@H](O)[C@@H](O)[C@H]1O (mixture of isomers) [Lactulose] (50 µM) 1.02, CC(C)COC(=O)OCN1C(=O)CN(CCN2CC(=O)N(COC(=O)OCC(C)C)C(=O)C2)CC1=O [Sobuzoxane] (20 µM) 0.996, NS(=O)(=O)c1cc2c(cc1C(F)(F)F)NC(Cc1ccccc1)NS2(=O)=O (centres undefined) [Bendroflumethiazide] (20 µM) 0.971, CCOC(=O)[C@H](CCc1ccccc1)N[C@H]1CCc2ccccc2N(CC(=O)O)C1=O [Benazepril hydrochloride] (20 µM) 0.981, CC(=O)Oc1cc(C(C)C)c(OCCN(C)C)cc1C [Moxisylyte hydrochoride] (20 µM) 1.03, O=C1c2c(O)ccc(O)c2C(=O)c2c(NCCNCCO)ccc(NCCNCCO)c21 [Mitoxantrone dihydrochloride] (20 µM) 1.02, Nc1cccc2c1C(=O)N(C1CCC(=O)NC1=O)C2=O (centres undefined) [Pomalidomide] (20 µM) 1.04, CCCCOc1ccc(C(=O)CCN2CCCCC2)cc1 [Dyclonine hydrochloride] (20 µM) 0.995, OCC(O)CN1CCN(c2ccccc2)CC1 (centres undefined) [Dropropizine] (20 µM) 1, CN(C)CCC(c1ccc(Cl)cc1)c1ccccn1 (centres undefined) [Chlorpheniramine maleate] (20 µM) 0.989, CNCC(O)c1ccc(OC(=O)C(C)(C)C)c(OC(=O)C(C)(C)C)c1 (centres undefined) [Dipivefrin hydrochloride] (20 µM) 0.981, CC(=O)O[C@H]1C[C@@]2(C)[C@@H](C[C@@H](O)[C@H]3[C@@]4(C)CC[C@@H](O)[C@@H](C)[C@@H]4CC[C@@]32C)/C1=C(\CCC=C(C)C)C(=O)O [Fusidic acid sodium salt] (20 µM) 0.963, CCOc1ccccc1OCC1CNCCO1 (centres undefined) [Viloxazine hydrochloride] (20 µM) 1, OC[C@H]1O[C@@H](O[C@H]2[C@H](O)[C@@H](O)[C@H](O)O[C@@H]2CO)[C@H](O)[C@@H](O)[C@H]1O [Lactose] (50 µM) 1.01, CCC(=O)c1ccc(O)cc1 [Paroxypropione] (20 µM) 1.02, CCOc1ccc2ccccc2c1C(=O)N[C@@H]1C(=O)N2[C@@H]1SC(C)(C)[C@@H]2C(=O)O [Nafcillin sodium salt monohydrate] (20 µM) 1.06
